The results in this text go back to article PMC9838217, “Structure of SALL4 zinc finger domain reveals link between AT-rich DNA binding and Okihiro syndrome”.

Where a chain is given by its changes, count along the chain named.

The target of the first experiment is T1, SALL4 ZFC4 WT (HT-SELEX) (Mus musculus, UniProt Q8BX22 870-940).
T1 sequence: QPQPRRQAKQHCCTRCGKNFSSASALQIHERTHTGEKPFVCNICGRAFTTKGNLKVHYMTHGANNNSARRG
Nature of the experiment: HT-SELEX; high values mean tight binding. The conditions noted are these: protein: recombinant; vector His6-GST; dsDNA, one strand shown. Summed up:
(§1)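 Up to 6 cycles of selection were run in triplicate. In each, purified recombinant mouse SALL4 zinc finger cluster 4 (residues 870–940, 1 µg) was incubated with library DNA (1.5 µg first cycle, 200 ng later) in 100 µl of 10 mM Tris–HCl pH 7.5, 50 mM NaCl, poly(dI-dC), DTT for 10 min at room temperature, then complexes were captured on Ni2+ beads, washed and PCR-amplified; final pools were MiSeq-sequenced and scanned for 6-mers. Binding signal is each canonical k-mer's read fraction as fold change versus the initial random library.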
ATAAAT: the binding signal was determined as 4.06 ± 0.373 fold-change vs cycle 0.
On to CAACGA, for which the binding signal came out at 0.626 ± 0.036 fold-change vs cycle 0.
In the case of GAACAA, the binding signal was 1.17 ± 0.0569 fold-change vs cycle 0.
The same measure, in the same setting: then GGATCA, with 0.841 ± 0.0365 fold-change vs cycle 0.
On the same count and under the same terms, then CCTTTA, with 1.31 ± 0.0506 fold-change vs cycle 0; and GATCCA, with 0.791 ± 0.0326 fold-change vs cycle 0; and GGTACA, with 0.743 ± 0.0263 fold-change vs cycle 0.
On the same count and under the same terms, the figure for AATGAT is 2.25 ± 0.203 fold-change vs cycle 0; for GTTAGA it is 1.3 ± 0.0316 fold-change vs cycle 0.
For ATACAG, the binding signal amounted to 1.33 ± 0.0931 fold-change vs cycle 0.
Regarding ACCTAT, the binding signal was 1.37 ± 0.0376 fold-change vs cycle 0.
As to CGATAA, the binding signal was determined as 1.17 ± 0.0894 fold-change vs cycle 0.
On the same count and under the same terms, the figure for CAGCTC is 0.332 ± 0.0301 fold-change vs cycle 0; for GAGGGA it is 0.53 ± 0.0239 fold-change vs cycle 0; for ACTTAA it is 1.95 ± 0.0715 fold-change vs cycle 0.
Same read-out and setting: then CCTAAC, with 0.883 ± 0.0279 fold-change vs cycle 0; and ATTCCA, with 1.45 ± 0.0836 fold-change vs cycle 0.
As to GAGTTA, the binding signal was 1.47 ± 0.0406 fold-change vs cycle 0.
Regarding CCCCTC, the binding signal came out at 0.31 ± 0.0217 fold-change vs cycle 0.
On the same count and under the same terms, the figure for CTCTAA is 1.25 ± 0.0589 fold-change vs cycle 0.
In the case of AAGAAG, the binding signal was determined as 1.4 ± 0.0333 fold-change vs cycle 0.
Consider CAATGA, for which the binding signal stood at 1.32 ± 0.056 fold-change vs cycle 0.
Same read-out and setting: then GGATAA, with 1.38 ± 0.0543 fold-change vs cycle 0; and CAGCAC, with 0.3 ± 0.0076 fold-change vs cycle 0.
Turning to AACGAA, the binding signal came to 1.15 ± 0.0599 fold-change vs cycle 0.
The same measure, in the same setting: then CTCCAA, with 0.746 ± 0.0518 fold-change vs cycle 0.
Still for that read-out and setting: the figure for AGTTGA is 1.26 ± 0.0298 fold-change vs cycle 0; for CTTGTA it is 1.27 ± 0.0539 fold-change vs cycle 0; for AATGTC it is 1.08 ± 0.0855 fold-change vs cycle 0.
GTAACA: the binding signal amounted to 1.36 ± 0.0267 fold-change vs cycle 0.
As to CGTATC, the binding signal was 0.723 ± 0.0291 fold-change vs cycle 0.
AACACT: the binding signal stood at 1.28 ± 0.027 fold-change vs cycle 0.
On to ACCTTA, for which the binding signal was 1.43 ± 0.0462 fold-change vs cycle 0.
In the case of AAAGGT, the binding signal came out at 1.26 ± 0.075 fold-change vs cycle 0.
The same measure, in the same setting: then CCATAC, with 0.84 ± 0.0342 fold-change vs cycle 0; and GGGAGA, with 0.48 ± 0.0185 fold-change vs cycle 0.
On the same count and under the same terms, then GAAATC, with 1.25 ± 0.0302 fold-change vs cycle 0.
In the case of GCTAGA, the binding signal came to 0.636 ± 0.0274 fold-change vs cycle 0.
On the same count and under the same terms, then AGTCCC, with 0.468 ± 0.0376 fold-change vs cycle 0; and ATACGC, with 0.486 ± 0.0113 fold-change vs cycle 0.

In a further experiment the target is T2, SALL4 ZFC4 R900W (HT-SELEX) (Mus musculus, UniProt Q8BX22 870-940, R900W).
T2 sequence: T1 sequence with R31W
Nature of the experiment: HT-SELEX; high values mean tight binding. The conditions noted are these: protein: recombinant; vector His6-GST; dsDNA, one strand shown. In a few lines: as §1
ATAAAT: the binding signal is 2.56 ± 0.158 fold-change vs cycle 0.
Consider CAACGA, for which the binding signal stood at 0.7439 ± 0.00396 fold-change vs cycle 0.
GAACAA: the binding signal came to 1.32 ± 0.0741 fold-change vs cycle 0.
As to GGATCA, the binding signal came out at 0.972 ± 0.0131 fold-change vs cycle 0.
For the sequence CCTTTA, the binding signal is 1.47 ± 0.0755 fold-change vs cycle 0.
The same measure, in the same setting: the figure for GATCCA is 0.883 ± 0.0218 fold-change vs cycle 0; for GGTACA it is 0.823 ± 0.0156 fold-change vs cycle 0; for AATGAT it is 2.15 ± 0.135 fold-change vs cycle 0.
On the same count and under the same terms, then GTTAGA, with 1.47 ± 0.0186 fold-change vs cycle 0; and ATACAG, with 1.41 ± 0.0818 fold-change vs cycle 0; and ACCTAT, with 1.45 ± 0.0775 fold-change vs cycle 0.
Same read-out and setting: the figure for CGATAA is 1.19 ± 0.0909 fold-change vs cycle 0; for CAGCTC it is 0.394 ± 0.00722 fold-change vs cycle 0.
On to GAGGGA, for which the binding signal came out at 0.609 ± 0.0584 fold-change vs cycle 0.
The same measure, in the same setting: then ACTTAA, with 2.12 ± 0.103 fold-change vs cycle 0; and CCTAAC, with 0.976 ± 0.0147 fold-change vs cycle 0.
As to ATTCCA, the binding signal is 1.44 ± 0.0779 fold-change vs cycle 0.
For the sequence GAGTTA, the binding signal is 1.52 ± 0.0183 fold-change vs cycle 0.
For CCCCTC, the binding signal turned out to be 0.35 ± 0.0216 fold-change vs cycle 0.
On to CTCTAA, for which the binding signal was determined as 1.39 ± 0.103 fold-change vs cycle 0.
The same measure, in the same setting: the figure for AAGAAG is 1.63 ± 0.0977 fold-change vs cycle 0; for CAATGA it is 1.47 ± 0.0677 fold-change vs cycle 0.
Take GGATAA: the binding signal amounted to 1.52 ± 0.0741 fold-change vs cycle 0.
Take CAGCAC: the binding signal is 0.335 ± 0.0156 fold-change vs cycle 0.
On the same count and under the same terms, the figure for AACGAA is 1.28 ± 0.0641 fold-change vs cycle 0; for CTCCAA it is 0.878 ± 0.04 fold-change vs cycle 0.
On to AGTTGA, for which the binding signal was 1.43 ± 0.0288 fold-change vs cycle 0.
Take CTTGTA: the binding signal came to 1.44 ± 0.0511 fold-change vs cycle 0.
AATGTC: the binding signal amounted to 1.21 ± 0.0715 fold-change vs cycle 0.
Same read-out and setting: the figure for GTAACA is 1.52 ± 0.0694 fold-change vs cycle 0; for CGTATC it is 0.818 ± 0.0282 fold-change vs cycle 0.
On the same count and under the same terms, then AACACT, with 1.39 ± 0.0403 fold-change vs cycle 0; and ACCTTA, with 1.6 ± 0.0314 fold-change vs cycle 0.
On to AAAGGT, for which the binding signal is 1.41 ± 0.06 fold-change vs cycle 0.
Take CCATAC: the binding signal turned out to be 0.88 ± 0.0149 fold-change vs cycle 0.
On the same count and under the same terms, the figure for GGGAGA is 0.566 ± 0.0484 fold-change vs cycle 0.
Same read-out and setting: the figure for GAAATC is 1.28 ± 0.0173 fold-change vs cycle 0.
GCTAGA: the binding signal amounted to 0.746 ± 0.0225 fold-change vs cycle 0.
In the case of AGTCCC, the binding signal was 0.54 ± 0.0297 fold-change vs cycle 0.
On the same count and under the same terms, then ATACGC, with 0.531 ± 0.0184 fold-change vs cycle 0.

The next experiment addresses T3, SALL4 ZFC4 G921D (HT-SELEX) (Mus musculus, UniProt Q8BX22 870-940, G921D).
T3 sequence: T1 sequence with G52D
Nature of the experiment: HT-SELEX; high values mean tight binding. The conditions noted are these: protein: recombinant; vector His6-GST; dsDNA, one strand shown. Summed up: as §1
As to ATAAAT, the binding signal came to 2.19 ± 0.239 fold-change vs cycle 0.
CAACGA: the binding signal was 0.81 ± 0.0225 fold-change vs cycle 0.
The same measure, in the same setting: the figure for GAACAA is 1.28 ± 0.0879 fold-change vs cycle 0.
On the same count and under the same terms, the figure for GGATCA is 1.03 ± 0.0289 fold-change vs cycle 0.
The same measure, in the same setting: then CCTTTA, with 1.33 ± 0.0771 fold-change vs cycle 0; and GATCCA, with 0.996 ± 0.0315 fold-change vs cycle 0; and GGTACA, with 0.894 ± 0.0191 fold-change vs cycle 0.
Regarding AATGAT, the binding signal is 1.94 ± 0.238 fold-change vs cycle 0.
On the same count and under the same terms, then GTTAGA, with 1.41 ± 0.0651 fold-change vs cycle 0; and ATACAG, with 1.36 ± 0.0886 fold-change vs cycle 0; and ACCTAT, with 1.43 ± 0.0809 fold-change vs cycle 0.
Same read-out and setting: then CGATAA, with 1.15 ± 0.0473 fold-change vs cycle 0; and CAGCTC, with 0.526 ± 0.0361 fold-change vs cycle 0; and GAGGGA, with 0.684 ± 0.0537 fold-change vs cycle 0.
On the same count and under the same terms, the figure for ACTTAA is 1.85 ± 0.222 fold-change vs cycle 0; for CCTAAC it is 1 ± 0.0113 fold-change vs cycle 0.
For ATTCCA, the binding signal was 1.38 ± 0.106 fold-change vs cycle 0.
On the same count and under the same terms, then GAGTTA, with 1.45 ± 0.0562 fold-change vs cycle 0; and CCCCTC, with 0.456 ± 0.0591 fold-change vs cycle 0; and CTCTAA, with 1.36 ± 0.0965 fold-change vs cycle 0.
For AAGAAG, the binding signal came to 1.45 ± 0.147 fold-change vs cycle 0.
The same measure, in the same setting: the figure for CAATGA is 1.4 ± 0.0741 fold-change vs cycle 0; for GGATAA it is 1.34 ± 0.114 fold-change vs cycle 0; for CAGCAC it is 0.476 ± 0.0603 fold-change vs cycle 0.
The same measure, in the same setting: then AACGAA, with 1.24 ± 0.054 fold-change vs cycle 0; and CTCCAA, with 0.924 ± 0.0231 fold-change vs cycle 0; and AGTTGA, with 1.37 ± 0.0654 fold-change vs cycle 0.
The same measure, in the same setting: then CTTGTA, with 1.33 ± 0.0845 fold-change vs cycle 0.
For AATGTC, the binding signal stood at 1.22 ± 0.0672 fold-change vs cycle 0.
On the same count and under the same terms, the figure for GTAACA is 1.39 ± 0.0863 fold-change vs cycle 0; for CGTATC it is 0.89 ± 0.0234 fold-change vs cycle 0.
For the sequence AACACT, the binding signal worked out at 1.33 ± 0.0261 fold-change vs cycle 0.
Still for that read-out and setting: the figure for ACCTTA is 1.44 ± 0.0668 fold-change vs cycle 0; for AAAGGT it is 1.29 ± 0.0787 fold-change vs cycle 0.
In the case of CCATAC, the binding signal came out at 0.931 ± 0.0299 fold-change vs cycle 0.
For GGGAGA, the binding signal was found to be 0.638 ± 0.033 fold-change vs cycle 0.
Same read-out and setting: the figure for GAAATC is 1.27 ± 0.0773 fold-change vs cycle 0; for GCTAGA it is 0.8072 ± 0.00258 fold-change vs cycle 0; for AGTCCC it is 0.65 ± 0.0407 fold-change vs cycle 0.
Same read-out and setting: the figure for ATACGC is 0.66 ± 0.0195 fold-change vs cycle 0.
